Data published in PubChem BioAssay (Tox21).
Inconclusive results are not listed. Active and inactive are the calls of the source. Unless noted, the call rests on the fitted dose curve; in most records, active means well fitted curve in the direction sought with a large enough effect in the repeat runs; inconclusive means weak or mixed curves; inactive means no such curve, though single readings can be large; an effect the other way counts as inactive or inconclusive.

Experiments:
[1] = qHTS assay for small molecule agonists of the p53 signaling pathway (AID 651631; calls by dose curve; further: nearly all actives have a fitted effect of over 15% in size)
Outline: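 Stably transfected HCT-116 cells (beta-lactamase behind p53 response elements) get compounds after a 5 h settling period; 16 h later at 37 °C, FRET substrate is loaded and fluorescence read after 2 h.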

[2] = qHTS assay for small molecules that induce genotoxicity in human embryonic kidney cells expressing luciferase-tagged ATAD5 (AID 651632); further: nearly all actives have a fitted effect of over 15% in size
Outline: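 Reporter cells (HEK293T) express luciferase-tagged ATAD5, a protein that accumulates after DNA damage. Treat 16 hr at 37C/5% CO2, add Amplite, wait 30 min at RT, and read luminescence.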

[3] = qHTS assay for small molecule agonists of the p53 signaling pathway - cell viability (AID 651633; calls by dose curve;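 further: p53RE-bla HCT reporter cells with a stable beta-lactamase p53 reporter; series mostly up to about 83 µM; nearly all actives have a fitted effect of over 30% in size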)
Outline: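 p53RE-bla cells were treated with compound for 16 hours at 37 C. Cytotoxicity was then measured as CellTiter-Glo luminescence after 30 min at room temperature.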

[4] = qHTS assay for small molecules that induce genotoxicity in human embryonic kidney cells expressing luciferase-tagged ATAD5 - cell viability (AID 651634; calls by dose curve; further: nearly all actives have a fitted effect of over 25% in size)
Outline: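 Seeding of 2,000 HEK293T ATAD5-luciferase cells per well preceded pin-tool compound transfer. Plates sat 15.5 hr at 37C under 5% CO2, then fluorescence was read after 30 min with CellTiter-Fluor.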

[5] = qHTS assay for small molecule disruptors of the mitochondrial membrane potential - cell viability (AID 720634; calls by dose curve;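 further: human HepG2 liver cancer cells; series mostly up to about 83 µM; nearly all actives have a fitted effect of over 20% in size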)
Outline: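 Measuring cytotoxicity alongside mitochondrial potential, the screen quantified ATP by luminescence in HepG2 cells after 1 hr compound incubation and a 30 min room-temperature CellTiter-Glo step.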

[6] = qHTS assay to test for compound auto fluorescence at 590 nm (red) in HepG2 cells (AID 720674)
Outline: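 Fluorescence at 590 nm emission following 540 nm excitation was recorded from HepG2 wells one hour after compound transfer, with DMSO-only wells as vehicle and Rose Bengal sodium equivalency as the scale.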

[7] = qHTS assay to test for compound auto fluorescence at 535 nm (green) in HepG2 cells (AID 720675)
[8] = qHTS assay to test for compound auto fluorescence at 460 nm (blue) in HEK293 cells (AID 720678)
Outline: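 HEK293 cells (2,000/well, medium with 10% dialyzed FBS) attached 4-5 hr, then exposed to compound overnight at 37C, 5% CO2. Blue fluorescence read at 405/460 nm, with triamterene as reference fluorophore.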

[9] = qHTS assay to test for compound auto fluorescence at 590 nm (red) in HEK293 cells (AID 720679)
Outline: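 HEK293 cells (2,000/well, 10% dialyzed FBS) attached 4-5 hr, then dosed with compound or DMSO and incubated overnight at 37C, 5% CO2. Red fluorescence read at 540/590 nm, Rose Bengal sodium as reference fluorophore.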

[10] = qHTS assay to test for compound auto fluorescence at 535 nm (green) in HEK293 cells (AID 720680)
[11] = qHTS assay to test for compound auto fluorescence at 535 nm (green) in HEK293 cell free culture (AID 720682)
Outline: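 Using fluorescein as calibrant, autofluorescence was quantified at 485/535 nm in cell-free DMEM containing 10% FBS after pintool addition of compound or vehicle.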

[12] = qHTS assay to test for compound auto fluorescence at 590 nm (red) in HEK293 cell free culture (AID 720683)
Outline: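 Cell-free wells of DMEM with 10% FBS received compound, and intrinsic fluorescence was read at excitation/emission 540/590 nm. Values expressed as equivalence to Rose Bengal sodium.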

[13] = qHTS assay to test for compound auto fluorescence at 590 nm (red) in HepG2 cell free culture (AID 720684)
Outline: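 Compound was pinned into wells holding MEM with 10% FBS and no cells, and red fluorescence was read at Ex/Em 540/590 nm. Signal is expressed as auto fluorescence equivalency relative to Rose Bengal sodium.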

[14] = qHTS assay to test for compound auto fluorescence at 460 nm (blue) in HepG2 cell free culture (AID 720685)
Outline: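 Compound (23 nL) or DMSO pinned into cell-free MEM with 10% FBS; blue fluorescence read at 405/460 nm excitation/emission, expressed as auto-fluorescence equivalency to triamterene.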

[15] = qHTS assay to test for compound auto fluorescence at 535 nm (green) in HepG2 cell free culture (AID 720686)
[16] = qHTS assay to test for compound auto fluorescence at 460 nm (blue) in HepG2 cells (AID 720687)
Outline: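 HepG2 cells in MEM with 10% FBS, attached overnight at 37 C, were exposed to compound or DMSO for 1 hr at 37 C, 5% CO2. Blue fluorescence was read at 405/460 nm, with triamterene as reference fluorophore.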

[17] = biological target: Glucocorticoid receptor (Homo sapiens) (UniProt P04150); assay: qHTS assay to identify small molecule agonists of the glucocorticoid receptor (GR) signaling pathway (AID 720691; active means well fitted activation curve with a large enough effect in the signal ratio in the repeat runs, not every such curve was filed as active; the % refers to the signal ratio)
Outline: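 Reporter read-out: fluorescence intensity following 2 h room-temperature LiveBLAzer B/G FRET substrate loading. Prior step: GR-bla HeLa cells held 4 h, then treated 18 h at 37 C.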

[18] = biological target: Glucocorticoid receptor (Homo sapiens) (UniProt P04150); assay: qHTS assay to identify small molecule antagonists of the glucocorticoid receptor (GR) signaling pathway (AID 720692; active means well fitted inhibition curve with a large enough effect in the signal ratio in the repeat runs, not every such curve was filed as active; the % refers to the signal ratio)
Outline: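 Dexamethasone (5 nM final) stimulated a stably integrated GRE-beta-lactamase reporter in HeLa cells during 18 h co-incubation with compounds; signal was quantified as fluorescence intensity of B/G FRET substrate after 2 h.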

[19] = qHTS assay to test for compound auto fluorescence at 460 nm (blue) in HEK293 cell free culture (AID 720681)
Outline: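 Compounds were added to cell-free DMEM with 10% FBS and fluorescence read directly. The blue channel used 405 nm excitation and 460 nm emission, with triamterene as the reference fluorophore.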

Measured: Potency

Chain of Glucocorticoid receptor (Homo sapiens) (P04150 whole entry, looked up): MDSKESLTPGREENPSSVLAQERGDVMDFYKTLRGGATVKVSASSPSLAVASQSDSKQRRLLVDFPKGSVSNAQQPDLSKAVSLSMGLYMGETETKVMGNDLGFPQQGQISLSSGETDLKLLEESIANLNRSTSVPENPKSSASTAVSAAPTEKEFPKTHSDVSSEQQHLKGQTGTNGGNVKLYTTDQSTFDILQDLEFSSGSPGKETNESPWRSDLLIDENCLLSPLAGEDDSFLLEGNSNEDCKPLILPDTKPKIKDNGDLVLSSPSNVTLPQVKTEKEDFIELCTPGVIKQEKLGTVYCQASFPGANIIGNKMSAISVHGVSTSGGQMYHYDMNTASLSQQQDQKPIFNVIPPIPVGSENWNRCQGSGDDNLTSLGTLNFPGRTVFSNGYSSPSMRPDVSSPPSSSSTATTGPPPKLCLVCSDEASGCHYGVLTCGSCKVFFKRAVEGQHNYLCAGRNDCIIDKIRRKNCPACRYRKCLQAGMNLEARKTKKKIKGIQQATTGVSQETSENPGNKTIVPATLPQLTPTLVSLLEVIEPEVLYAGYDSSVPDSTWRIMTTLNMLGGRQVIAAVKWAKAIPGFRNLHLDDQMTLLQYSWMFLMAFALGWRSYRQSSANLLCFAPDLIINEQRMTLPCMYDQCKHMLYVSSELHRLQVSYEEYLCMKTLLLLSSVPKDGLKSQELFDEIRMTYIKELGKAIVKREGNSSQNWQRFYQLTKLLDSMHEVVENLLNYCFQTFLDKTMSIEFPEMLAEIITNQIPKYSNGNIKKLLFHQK

CCCc1ccccc1
inactive: [1] | [2] | [3] | [4] | [5] | [6] | [7] | [8] | [9] | [10] | [11] | [12] | [13] | [14] | [15] | [16] | [17] | [18]

Cc1cccc(OCCOc2cccc(C)c2)c1
inactive: [1] | [2] | [3] | [4] | [5] | [7] | [8] | [9] | [10] | [19] | [12] | [13] | [14] | [15] | [16] | [18]

CC(=O)NCCCS(=O)(=O)O
inactive: [1] | [2] | [3] | [4] | [5] | [6] | [7] | [8] | [9] | [10] | [19] | [11] | [12] | [13] | [15] | [16] | [17] | [18]
